# KCNH2 WT inh: qHTS for Inhibitors of KCHN2 3.1: Wildtype qHTS; Voltage-gated inwardly rectifying potassium channel KCNH2 (Homo sapiens), Q12809; U2OS, BacMam KCNH2, thallium flux FluxOr; stronger effect = lower value; activity change, % at 1.84 µM; 0.37% of 340,000 active; AID 720551, 2013;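 active = maximum activity change below -70%; inconclusive = maximum activity change between -70% and -50%; inactive = maximum activity change above -50%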; also: % is scaled to controls: 0 for no effect and ±100 for the full control effect
#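 U2OS cells transduced with wild-type KCNH2 virus are loaded with FluxOr dye for 45 min, and thallium flux is measured in kinetic reads before and after stimulation buffer. Rate constants are normalized to DMSO controls.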
# ClpP mod: qHTS Assay for Activators of ClpP; Potency, µM (top dose mostly 57.5 µM), for the others: at the highest dose activity change, negative = active; 1.9% of 340,000 active; ATP-dependent Clp protease proteolytic subunit (Bacillus subtilis (strain 168)), P80244; purified B. subtilis ClpP, FRET peptide cleavage, 20 min; AID 651965, 2013; active = well fitted falling curve with a large enough effect; inconclusive = small, poorly fitted or top-dose-only effect; inactive = no such curve, though single readings can be large or run the other way; also: potency is read from the fitted curve at half-maximal effect; the source files actives as falling curves though it sought activators and does not explain the sign; nearly all actives have a fitted effect of over 65% in size
#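 FRET quenching reversal measured ClpP activation: 10 microg/mL B. subtilis ClpP at pH 8 with the FRET-FV decapeptide, read at 430 nm after 320 nm excitation. The 20-min minus 0-min signal was scaled between DMSO/no-enzyme wells and ADEP (5.8 microM final).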
# BCR signal inh: qHTS Assay to Find Inhibitors of Chronic Active B-Cell Receptor Signaling. ABC-DLBCL IkBa-CBG/CBR reporter, luminescence ratio, 4 h. Potency, µM (doses to about 46.1 µM), for the others: top-dose activity change, negative = inhibition, hits mostly inhibitors. 0.05% of 340,000 active. AID 493014, 2011; active = well fitted inhibition curve with a large enough effect in the signal ratio, with a control signal flat, not every such curve was filed as active; inconclusive = small, poorly fitted or top-dose-only effect, or effect the other way, or a change in a side signal; the % refers to the signal ratio;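 also: potency is read from the fitted curve at half-maximal effect; plate controls were basal doxycycline-induced cells for no effect and cells given 10 µM MG132 for full effect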
#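 Concentration-response series (up to 46 uM) were applied to TMD8 dual-reporter cells for 4 h at 37C with doxycycline. Green/red ratio, after filter-overlap correction, defined %Activity; red signal alone was normalised to basal cells and zero luminescence.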
# ALOX12 inh: Primary qHTS assay for inhibitors of human arachidonate 12S-lipoxygenase (ALOX12): Round 2 | Potency, µM (top dose mostly 108 µM), for inactives: at the highest dose activity change, negative = inhibition, most hits filed as inhibitors | purified 12hLO, xylenol orange hydroperoxide absorbance | 1.1% of 580,000 active | AID 1671190, 2021 | Polyunsaturated fatty acid lipoxygenase ALOX12 (Homo sapiens), P18054; also: potency is read from the fitted curve at half-maximal effect; % is scaled to controls: 0 for no effect and ±100 for the full control effect
# Target sequence (P18054 whole entry, looked up): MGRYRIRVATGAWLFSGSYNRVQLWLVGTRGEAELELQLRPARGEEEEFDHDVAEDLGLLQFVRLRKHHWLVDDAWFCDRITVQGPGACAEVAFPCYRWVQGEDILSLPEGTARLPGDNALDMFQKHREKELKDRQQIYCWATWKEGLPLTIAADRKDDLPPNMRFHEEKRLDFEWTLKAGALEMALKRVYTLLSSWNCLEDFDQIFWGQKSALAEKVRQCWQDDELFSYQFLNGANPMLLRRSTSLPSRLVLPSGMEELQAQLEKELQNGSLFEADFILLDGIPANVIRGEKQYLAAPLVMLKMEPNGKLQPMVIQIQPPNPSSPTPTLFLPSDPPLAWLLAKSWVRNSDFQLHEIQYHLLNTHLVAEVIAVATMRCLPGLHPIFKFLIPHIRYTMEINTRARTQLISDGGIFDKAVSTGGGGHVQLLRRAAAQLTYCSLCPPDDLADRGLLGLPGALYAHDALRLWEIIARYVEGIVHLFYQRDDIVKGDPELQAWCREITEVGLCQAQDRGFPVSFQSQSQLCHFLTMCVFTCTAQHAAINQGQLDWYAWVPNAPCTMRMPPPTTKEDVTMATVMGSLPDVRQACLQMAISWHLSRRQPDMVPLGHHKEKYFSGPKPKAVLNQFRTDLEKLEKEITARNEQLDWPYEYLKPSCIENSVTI
#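 Purified human 12hLO (150 nM final) in 25 mM Hepes, 0.01% Triton X-100, pH 7.0 was preincubated 15 min at room temperature with compound. Then 40 uM arachidonic acid was added, 30 min. Hydroperoxide was read by Fe-XO absorbance ratio 573/405 nm.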
# KCNH2 3.1 block: qHTS for Inhibitors of KCHN2 3.1: Mutant qHTS; Potassium voltage-gated channel subfamily H member 2, brain isoform KCNH2 3.1 (human); U2OS KCNH2 3.1, thallium flux FluxOr; stronger effect = lower value; activity change, % (tested at about 1.8 µM); 0.95% of 340,000 active; AID 720553, 2013;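 active = maximum activity change below -70%; inconclusive = maximum activity change from -70% to -50%; inactive = maximum activity change above -50%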;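 also: thallium influx rate constant from kinetic fluorescence after stimulation buffer; % is scaled to controls: 0 for no effect and ±100 for the full control effect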
#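 Normalized rate constant (relative to positive and negative DMSO controls) derived from a 2 min kinetic fluorescence read after stimulation; U2OS cells expressing the 3.1 isoform via virus at 1.77 x 10^8 /mL.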
# LDHA inh: qHTS assay for inhibitors of human lactate dehydrogenase; purified LDHA, NADH/diaphorase-resazurin fluorescence; stronger effect = lower value; activity change, % (values are at about 110 or 230 µM); 0.15% of 480,000 active; L-lactate dehydrogenase A chain (Homo sapiens), P00338; AID 1347041, 2019; in the data active = activity change below about -30%; inconclusive = mostly about -25% to -30%;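 also: plate controls were DMSO wells for no effect and wells without enzyme for full effect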
#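 Enzyme activity of human lactate dehydrogenase 5 (2 nM; 0.06 mM NADH, 0.2 mM pyruvate, 5 min, RT) is measured via a resazurin/diaphorase fluorescence readout of residual NADH.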
# ClpP inh valid: qHTS Assay for Activators of ClpP: Hit Validation of Inhibitors | shares compounds with ClpP mod | purified B. subtilis ClpP, FRET-FV substrate cleavage, 20 min | Potency, µM (titrated, usually from 57.5 µM), inactives show at the highest dose activity change, negative = inhibition, hits mostly inhibitors | 40% of 470 active | AID 743245, 2014; also: potency is read from the fitted curve at half-maximal effect; % is scaled to controls: 0 for no effect and ±100 for the full control effect; nearly all actives have a fitted effect of over 70% in size
# An asterisk follows results filed as active; ? = inconclusive; nt = not tested or not shown; ! = not confirmed by another sample; [ ] = dose if it differs, or a comment. Only some compounds are listed: those with a hit (about 3% of all), similar ones and a draw of the others. Unless noted, calls follow the shape of the dose curve; as a rule, active = well fitted curve in the direction sought with a large enough effect; inconclusive = small, poorly fitted or top-dose-only effect, or another doubt; inactive = no such curve, though single readings can be large; an effect the other way counts as inactive or inconclusive.
SMILES,KCNH2 WT inh,ClpP mod,BCR signal inh,ALOX12 inh,KCNH2 3.1 block,LDHA inh,others
COc1ccc2[nH]cc(CCNCc3ccc(OC)c(OC)c3)c2c1,nt,nt,nt,?,nt,0.1,
COc1ccc(CCNCc2ccc(Cl)cc2)cc1,nt,nt,nt,14.1µM*,nt,7.5,
Fc1ccc(-c2cnc(-c3cccs3)o2)cc1,-9.4,6.31µM*,?,5.9%,-5.6,-3.7,ClpP inh valid=5.44µM*
O=C(c1cc2c(s1)CCCC2)N1CCC2(CC1)OCCO2,-3.1,-0.6%,?,-4.3%,0.5,-2.6,
O=C1NC(=O)C(=Cc2ccc(Cl)cc2)C(=O)N1,nt,-2.3%,nt,39.8µM*,nt,nt,
Cc1ccsc1-c1nc(CSCC(=O)N2CCC3(CC2)OCCO3)c(C)o1,0.3,31.6µM*,4.3%,5.9%,-4.4,2.8,
COC(=O)C(C)Oc1cc(C)cc2oc(=O)c3c(c12)CCC3 (stereo not given),-0.8,53.2%,1.9%,4.8%,-15.2,-4.9,
C=CCc1c(C)nc(C)nc1N/N=C/c1ccc(N(C)C)cc1,1.4,20µM*,?,?,8.5,2.1,
O=C(CN1CCN(Cc2ccccc2)CC1)Nc1ccc(Cl)cc1C(=O)c1ccccc1,nt,nt,nt,?,nt,7.6,
COc1cc2[nH]c(=O)n(-c3ccccc3)c(=O)c2cc1OC,-7.1,25.1µM*,3.7%,0.0%,-15.6,-3.7,
Cc1ccccc1-c1nc(CS(=O)CC(=O)N2CCC3(CC2)OCCO3)c(C)o1 (stereo not given),44.5,-7.3%,2.2%,-21.2%,-9.5,-1.1,
O=C1NC(=O)C(=Cc2ccc(Oc3ccc([N+](=O)[O-])cc3)cc2)C(=O)N1,-4.7,0.5%,-4.7%,nt,2.4,-32.7*,
c1ccc2c(c1)Nc1ccccc1S2,1.6,-0.1%,-16.0%,0.114µM*,-8.5,-8.7,
COCCCOc1ccnc(CS(=O)c2nc3ccccc3[nH]2)c1C (stereo not given),-17.8,-4.4%,?,44.7µM*!,9.6,16.7,
Cc1cc(OCC(=O)NC2CCS(=O)(=O)C2)c2c3c(c(=O)oc2c1)CCC3 (stereo not given),-250.3*,3.16µM*,7.4%,0.0%,-1.3,3.0,
CCOC(=O)C(C)Oc1cc(C)cc2oc(=O)c3c(c12)CCCC3 (stereo not given),-6.6,15.8µM*,5.9%,-12.9%,1.8,-3.4,
COc1ccc(CN2C(=O)NC(=O)/C(=C\c3ccco3)C2=O)cc1,?,nt,3.5%,39.8µM*,-6.8,-2.3,
COc1ccc(Cn2c(N)c(C(=O)NCc3ccco3)c3nc4ccccc4nc32)cc1,14.5,31.6µM*,?,0.0%,0.7,-5.9,
Cc1ccc2[nH]cc(CCN)c2c1,nt,nt,nt,?,nt,8.7,
Cc1ccc(C)c(NC(=O)CN2C(=O)CN=C(c3ccc(F)cc3)c3c2sc(C)c3C)c1,nt,nt,nt,-6.0%,nt,7.4,
CCn1ccc(C(=O)N2CCC3(CC2)c2nccn2-c2ccccc2CN3CC(C)C)n1,nt,nt,nt,36.5%,nt,nt,
N#Cc1cccc(NC(=O)Nc2ccc3n(c2=O)C[C@H]2C[C@@H]3CN(C3CCOCC3)C2)c1,nt,nt,nt,15.8µM*,nt,nt,
Cc1cc(NC(=O)CSc2nc3c([nH]c4ccccc43)c(=O)n2-c2ccc(Cl)cc2)no1,nt,37.0%,nt,0.0%,nt,-4.0,ClpP inh valid=-18.6%
O=[N+]([O-])c1cc([N+](=O)[O-])c2ccccc2c1,nt,nt,nt,-13.2%[57.4 µM],nt,nt,
CS(=O)(=O)c1ccc(C2=C(CNC(=O)c3cccs3)[C@H]3CC[C@@H](C2)N3CCOc2ccccc2)cc1,-102.7*,-25.0%,nt,-8.8%,-93.9*,-8.6,
SMILES,KCNH2 WT inh,ClpP mod,BCR signal inh,ALOX12 inh,KCNH2 3.1 block,LDHA inh,others
CN(C)C(=O)Oc1ccc(-c2cn3cc(Cl)ccc3n2)cc1,2.8,?,7.0%,-5.7%,-17.8,-7.3,
CC(Cc1ccc(Cl)cc1)NC(=O)CCCNC(=O)C1CC1 (stereo not given),nt,nt,nt,?,nt,2.0,
Cc1cc(OC(C)C(=O)NCC(O)c2ccccc2)c2c3c(c(=O)oc2c1)CCCC3 (stereo not given),9.5,4.0%,-0.3%,0.0%,0.4,-0.2,
Oc1cc2c(cc1O)[C@H]1c3ccccc3CN[C@H]1CC2,nt,nt,nt,11.2µM*!,nt,nt,
Nc1ccc2c3c(cccc13)CC2,-18.4,14.1µM*,?,0.0%,2.3,6.6,
CN1C(=O)C(C2(O)C(=O)N(Cc3ccccc3)c3cc([N+](=O)[O-])ccc32)c2ccccc21 (stereo not given),nt,nt,nt,-8.3%,nt,nt,
C#CCOc1cccc(C2SCC(=O)Nc3c2c(C)nn3-c2ncnc3nc[nH]c23)c1 (stereo not given),nt,nt,nt,-2.9%,nt,7.2,
COc1ccc(CN2C(=O)CC(=O)NC2=S)cc1,-5.7,-1.4%,-0.3%,44.7µM*,30.1,-18.3,
O=C(COc1ccccc1)N1CCN(CC2CC3C=CC2C3)CC1 (stereo not given),-3.0,0.4%,1.8%,?,-8.6,-20.8,
Cc1cc(C)cc(OCCOc2cccc(C=C3C(=O)NC(=O)NC3=O)c2)c1,-1.0,1.1%,?,12.6µM*,-4.1,-8.1,
CN1CC2(Cc3c1ccc1ccccc31)C(=O)NC(=O)N(CCc1ccccc1)C2=O (stereo not given),nt,nt,nt,?,nt,40.9,
Cc1cc(Cc2c(O)[nH]c(=S)[nH]c2=O)ccc1OC(C)C,5.2,-0.8%,3.8%,20µM*,-7.0,-12.5,
COc1ccccc1CNCC(=O)Nc1cc(S(=O)(=O)N2CCCCC2)ccc1C,2.6,8.91µM*,-0.2%,3.8%,3.1,-23.2,
Cc1cc(OCC(=O)OC(C)C)c2c3c(c(=O)oc2c1)CCCC3,10.5,35.5µM*,1.6%,1.5%,-1.5,-6.6,

# Screening results (PubChem BioAssay)
